This note sets out measurements from PubChem BioAssay (NCATS).

Records with an inconclusive call do not appear. A call without a number means that no potency is given here. The source made the active and inactive calls. The call rests on the fitted dose curve; in most records, active means well fitted curve in the direction sought with a large enough effect; inconclusive means small, poorly fitted or top-dose-only effect, or another doubt; inactive means no such curve, though single readings can be large; an effect the other way counts as inactive or inconclusive.

Assay [1] has as its target Arylsulfatase A (Homo sapiens) (UniProt P15289). Nature of the assay: qHTS screen for enhancers of Arylsulfatase A (ASA1): LOPAC Validation Assay (AID 720538). Further: potency means the concentration at half of the fitted maximal effect. The note with it: ASA enzyme activity, LOPAC qHTS enhancer assay; series mostly up to 57.5 µM. The gist of the method: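 First, ASA-I179S fibroblasts from an MLD patient adhered for 6 hrs. Next, compounds were added for 48h. Then pNCS substrate (0.5mM final) with lysis buffer reacted 14h at room temperature before NaOH stop and fluorescence measurement.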

A short description of assay [2]: qHTS for compounds that reverse cellular toxicity of Amyloid beta (A-beta) peptide in yeast: LOPAC Validation Assay (AID 720559). The note with it: yeast expressing A-beta; series mostly up to 46.1 µM. The method, boiled down: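 Activity is expressed relative to DMSO and an equimolar ferric chloride/clioquinol mix. Compounds were pinned into medium with A-beta-expressing yeast, grown 48 hr at 30 C, then read by absorbance at 600 nm.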
On the technique in general: qHTS replaces the single test concentration by a dilution series.

A short description of assay [3]: qHTS for Activators of Parkin Expression: LOPAC Validation Assay (NLuc Reporter) (AID 720572). The note with it: Parkin promoter NanoLuc reporter cells, luminescence; series mostly up to 46.1 µM. The gist of the method: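 Neuronal line stably carrying a FLuc/NLuc coincidence reporter under the Parkin promoter, seeded 24 h, then dosed in 7-point series for 24 h at 37 C. NLuc luminescence read after FLuc; normalized to DMSO and positive control (100%).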

Arylsulfatase A (Homo sapiens), sequence (P15289 whole entry, looked up): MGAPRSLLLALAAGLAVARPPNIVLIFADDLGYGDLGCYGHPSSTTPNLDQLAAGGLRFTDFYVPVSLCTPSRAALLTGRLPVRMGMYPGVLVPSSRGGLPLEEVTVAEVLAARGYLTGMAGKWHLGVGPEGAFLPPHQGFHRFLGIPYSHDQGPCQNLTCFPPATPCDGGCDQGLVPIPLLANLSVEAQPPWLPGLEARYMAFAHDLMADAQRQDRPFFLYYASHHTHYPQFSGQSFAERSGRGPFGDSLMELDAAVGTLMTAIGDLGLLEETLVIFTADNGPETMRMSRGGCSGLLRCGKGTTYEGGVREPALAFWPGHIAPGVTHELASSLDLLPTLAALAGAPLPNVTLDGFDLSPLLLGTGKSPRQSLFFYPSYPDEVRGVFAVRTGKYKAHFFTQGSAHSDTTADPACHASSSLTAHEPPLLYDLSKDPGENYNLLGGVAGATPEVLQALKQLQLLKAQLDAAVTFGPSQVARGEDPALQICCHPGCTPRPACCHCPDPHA

As for `CCCN1CCc2cccc3c2[C@H]1Cc1ccc(O)c(O)c1-3`, the Potency entry in assay [1] and in assay [3] was “inactive” in each case. For the same compound, the compound was called inactive in assay [2].
Consider `c1ccc2cc(CC3=NCCN3)ccc2c1`, for which the Potency entry in assay [1] and in assay [3] was “inactive” throughout. Moreover, in assay [2], the compound was classed as inactive.
On to `CCCCCCCCCCCCCC(=O)O[C@@H]1[C@@H](C)[C@@]2(O)[C@@H](C=C(CO)C[C@@]3(O)C(=O)C(C)=C[C@@H]23)C2C(C)(C)[C@@]21OC(C)=O` (some centres not stated), for which the Potency entry in assay [1] and in assay [3] was “inactive” each time. For the same compound, the outcome in assay [2] was inactive.
`NC(N)=Nc1ccc2[nH]c3c(c2c1)C[C@@]1(O)[C@H]2Cc4ccc(O)c5c4[C@@]1(CCN2CC1CC1)[C@H]3O5`: the Potency entry in assay [1] and in assay [3] was “inactive” throughout. Moreover, the outcome in assay [2] was inactive.
Consider `OC1CCCCC1N1CCC(c2ccccc2)CC1` (configuration not stated), for which the Potency result in assay [1] and in assay [3] was “inactive” throughout. Besides, the result in assay [2] was inactive.
Regarding `CN1CC[C@@]2(C)c3cc(O)ccc3N(C)C12` (some centres not stated), the Potency result in assay [1] and in assay [3] was “inactive” each time. In assay [2], the result was inactive.
With `CN1CCC(c2c[nH]c3ccc(O)cc23)CC1`, the Potency entry in assay [1] and in assay [3] was “inactive” throughout. The compound was called inactive in assay [2].
`Cc1sc2ccccc2c1CC1=NCCN1`: the Potency entry in assay [1] and in assay [3] was “inactive” in each case. Moreover, the result in assay [2] was inactive.
Regarding `NC(Cc1cc(O)c(O)cc1O)C(=O)O` (configuration not stated), the Potency in assay [1] is 16.9 µM (active). Also, in assay [2], the compound was classed as inactive. For the same compound, in assay [3], the Potency result was “inactive”.
Take `N[C@@H](CCl)C(=O)O`: the Potency entry in assay [1] and in assay [3] was “inactive” in each case. Also, the outcome in assay [2] was inactive.
Regarding `CC1(C(=O)O)C2CCC(O2)C1(C)C(=O)O` (configuration not stated), the Potency result in assay [1] and in assay [3] was “inactive” in each case. The call in assay [2] was inactive.
For `CN(N=O)c1ccc(O)c(O)c1`, the Potency in assay [1] was 3.01 µM (active). The compound was called inactive in assay [2]. The Potency result in assay [3] was “inactive”.
In the case of `CNc1ccc2oc(C[C@H]3O[C@@]4(CC[C@H]3C)O[C@H]([C@H](C)C(=O)c3ccc[nH]3)[C@H](C)C[C@H]4C)nc2c1C(=O)O`, the Potency entry in assay [1] and in assay [3] was “inactive” in each case. For the same compound, in assay [2], the call was inactive.
In the case of `C=CCN1CC[C@]23c4c5ccc(O)c4O[C@H]2/C(=N/NC(=O)c2ccccc2)CC[C@@]3(O)[C@H]1C5`, the Potency result in assay [1] and in assay [3] was “inactive” each time. Also, the compound was classed as inactive in assay [2].
